FH mod: Identification of activators of human fumarate hydratase by quantitative high-throughput screening. actives 0.22% (n = 54,000). Potency, µM (top dose mostly 79.9 µM), without a hit: top-dose activity change, negative = inhibition, actives largely listed as inhibitors. FH coupled MDH/diaphorase resazurin fluorescence, 15 min. AID 1347055, 2019; further: potency means the concentration at half of the fitted maximal effect; on the % scale 0 is the no-effect control and ±100 the full control effect; the screen sought activators but most active calls are inhibition curves; nearly all actives have a fitted effect of over 45% in size
GALC G270D up: galactocerebrosidase G270D activity enhancement, cell-based | P54803 | 145M-Twi-hGALC-G270D cells, HMU-beta-Gal fluorescence, 48 h | Potency, µM (highest dose often 57.5 µM), most hits filed as activators | actives 0.1% (n = 45,000) | AID 1159614; further: potency means the concentration at half of the fitted maximal effect; 0% is about no effect; nearly all actives have a fitted effect of over 65% in size
Target sequence (P54803 whole entry G286D): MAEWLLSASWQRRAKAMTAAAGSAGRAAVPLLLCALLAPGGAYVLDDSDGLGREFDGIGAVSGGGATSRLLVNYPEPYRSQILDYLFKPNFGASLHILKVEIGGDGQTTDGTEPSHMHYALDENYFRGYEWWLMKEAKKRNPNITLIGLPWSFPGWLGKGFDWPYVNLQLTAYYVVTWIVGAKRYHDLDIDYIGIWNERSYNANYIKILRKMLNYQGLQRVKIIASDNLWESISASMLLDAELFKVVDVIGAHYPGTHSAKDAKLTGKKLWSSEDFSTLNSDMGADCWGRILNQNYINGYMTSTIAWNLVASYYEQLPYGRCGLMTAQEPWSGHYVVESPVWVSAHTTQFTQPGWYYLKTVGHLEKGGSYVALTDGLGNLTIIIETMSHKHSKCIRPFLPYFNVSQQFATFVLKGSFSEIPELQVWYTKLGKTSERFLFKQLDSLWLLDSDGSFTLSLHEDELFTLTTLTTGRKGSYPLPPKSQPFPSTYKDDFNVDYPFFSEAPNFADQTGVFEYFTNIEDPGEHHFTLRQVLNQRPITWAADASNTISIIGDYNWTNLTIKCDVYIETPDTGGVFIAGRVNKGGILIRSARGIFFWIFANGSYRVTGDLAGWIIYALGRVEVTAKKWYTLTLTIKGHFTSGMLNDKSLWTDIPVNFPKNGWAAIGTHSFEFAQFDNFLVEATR
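qHTS, 1536-well; 145M-Twi-hGALC-G270D cells (WT line also made) in DMEM/F12 + 10% FBS; compound incubation on live cells; HMU-β-gal 0.1 mM final, pH 5.2, NaTC; carbonate stop; fluorescence increase = enhanced residual activity.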
DRV1 agonist: agonists of human resolvin D1 receptor DRV1 (GPR32); actives 2.5% (n = 48,000); CHO-K1 GPR32 beta-arrestin PathHunter luminescence, 90 min; zero percent set by DMSO-only wells; activation, % at 76.9 µM;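 active means activation of at least 60% and not above a set upper limit, about 1 call in 100 departs from these limits; inconclusive means activation of 40% to 60%, or above that upper limit; inactive means activation under 40%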; further: 0% is about no effect
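Readings come from a cell-based beta-arrestin complementation format: CHO-K1 GPR32 stable cells (2,500/well) treated 90 min with compounds, then beta-Gal substrate added for 1 h before chemiluminescence imaging.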
OvCa metastasis: blocks SKOV3ip1 adhesion and invasion in omental model; SKOV3ip1-GFP adhesion/invasion on 3D omental model, fluorescence; Potency, µM (top dose mostly 45.8 µM), without a hit: top-dose activity change, negative = inhibition, actives largely listed as inhibitors; actives 0.1% (n = 46,000); AID 1963576;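 further: potency means the concentration at half of the fitted maximal effect; plate controls were DMSO wells for no effect and tomatine positive control wells for full effect; nearly all actives have a fitted effect of over 65% in size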
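Adhesion/invasion was scored as fixed GFP-labeled SKOV3ip1 cell counts (488/509 nm), normalized to DMSO and tomatine controls. Cancer cells in serum-free medium, with four compound doses (0.36-46 umol/L), sat 2 hr at RT then 16 hr at 37 C on a 48 hr fibroblast/mesothelial/ECM culture.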
Active calls of the source: *; i = inactive; u = inconclusive; x = not tested or not shown; [ ] = remark or other dose. Only some compounds are listed: those with a hit (about 2.9% of all), similar ones and a draw of the others. Unless noted, the call rests on the fitted dose curve; in most records, active means well fitted curve in the direction sought with a large enough effect; inconclusive means small, poorly fitted or top-dose-only effect, or another doubt; inactive means no such curve, though single readings can be large; an effect the other way counts as inactive or inconclusive.

SMILES	FH mod	GALC G270D up	DRV1 agonist	OvCa metastasis
COc1ccc(NC(=O)CC2Nc3cccc4cccc(c34)NC2=O)cc1 (configuration not stated)	-16%	i	29	i
CCc1cc2c(cc1CC)CC(NCC(O)c1ccc(O)c3[nH]c(=O)ccc13)C2 (configuration not stated)	-5%	x	x	x
O=C1NC(Nc2ccccc2)=N/C1=C\c1ccc2c(c1)OCO2	0%	x	x	x
O=C(c1ccc(CSc2nc3ccncc3n2Cc2ccc(F)cc2)cc1)N1CCCCCC1	1%	i	61*	15%
CC(C)c1ccc(NC(=O)C2(C)Cc3ccccc3C(=O)O2)cc1 (configuration not stated)	-5%	i	79*	7%
CCCCOC(=O)NC(=O)C1c2ccccc2Oc2ccccc21	0%	x	x	x
CCCOc1ccc(C(=O)N2CCC(c3nc4ccccc4s3)CC2)cc1	3%	i	0	11%
COc1ccccc1OCCSc1nc(-c2ccc(C(C)(C)C)cc2)nc2cc(=O)[nH]n12	x	x	65*	-7%
COC(=O)c1cc(Nc2nc3ccccc3nc2NS(=O)(=O)c2ccc(C)cc2)ccc1Cl	u	i	99*	i
Cc1ccc(-n2ncc3c(NCCCc4ccccc4)ncnc32)cc1	0%	i	12	1%
COC(=O)[C@]1(Cc2ccc(O)c(CC=C(C)C)c2)OC(=O)C(O)=C1c1ccc(O)cc1	-2%[53.3 µM]	x	x	x
Cc1cccc(N(C)S(=O)(=O)c2nnc(NC(=O)c3cccs3)s2)c1	-7%	i	73*	-4%
COC(=O)c1ccc(NC(=O)C2CCN(C(=O)c3ccc(F)cc3)CC2)cc1	-5%	i	61*	6%
Cc1ccc(Cl)c2sc(N3CCN(C(=O)C4CC4)CC3)nc12	-16%	i	73*	4%
COc1ccc(C(=O)Nc2nc3ccccc3n2CCOc2ccc(Cl)cc2)cc1	u	i	-26	-7%
CCOc1ccc(/C=C2\SC(=O)N(CCN)C2=O)cc1	9%	x	x	x
CC(C)CCOc1ccc(C2N=C(N)Nc3nc4ccccc4n32)cc1 (configuration not stated)	-2%	i	u	13µM*
O=C1CCSc2ccc(S(=O)(=O)Nc3cccc(C(F)(F)F)c3)cc2N1	-12%	i	109*	7%
COC1=C(OC)C(=O)C(CCCCCCCCCCO)=C(C)C1=O	19µM*	i	46	0%
CN1CCC(c2c(O)cc(O)c3c(=O)cc(-c4ccccc4Cl)oc23)C(O)C1 (configuration not stated)	3%	x	x	x
COc1cc(C2N=C(N)Nc3nc4ccccc4n32)ccc1OCCC(C)C (configuration not stated)	2%	i	34	i
CC(C)(C)n1nc(Cc2cccc([N+](=O)[O-])c2)c2c(N)ncnc21	-13%	x	x	x
O=C(O)C[C@H]1CCC(=O)[C@@H]1C/C=C\CCO	1%	x	x	x
Cc1cccc(NS(=O)(=O)c2ccc3nc(-c4ccccc4)[nH]c3c2)c1C	1%	i	86*	i
CCN1CCC(N(Cc2ccc(F)cc2)C(=O)Nc2cc(Cl)ccc2C(=O)OC)CC1	3%	i	32	11µM*
SMILES	FH mod	GALC G270D up	DRV1 agonist	OvCa metastasis
COc1ccc(OCC(O)Cn2c(=N)n(CCN3CCCCC3)c3ccccc32)cc1 (configuration not stated)	1%	i	4	u
CCC(C)n1c(=N)c(C(=O)NC2CCCC2)cc2c(=O)n3ccccc3nc21 (configuration not stated)	-2%	10µM*	1	-12%
Cc1ccc(CNC(=O)c2cccc(NC(=O)N3CCSc4ncccc43)c2)cc1	3%	i	92*	17%
O=C(Nc1nonc1-c1ccc(Br)cc1)c1ccco1	8%	i	71*	-1%
CCN1CCN(c2oc(/C=C/c3ccccc3OC)nc2C#N)CC1	-13%	i	-18	-8%
Cn1c(SCC(=O)c2ccc(F)cc2)nnc1-c1ccccc1Br	0%	i	u	i
O=c1cc(CSc2n[nH]c(-c3ccccc3)n2)[nH]c2ccccc12	-14%	i	93*	-4%
Cc1c(C(=O)N2CCOc3ccc(-c4ccc(N)nc4)cc3C2)ccc(S(C)(=O)=O)c1F	5%	x	x	x
COc1ccc(-c2nnc(SCC(=O)Nc3cccc(C)c3)s2)cc1	10%	i	4	1%
C/C1=C\CC[C@]2(C)O[C@H]2C(=O)c2c(C)coc2C1	-6%	x	x	x
COc1ccc(CNC(=O)c2nc(S(=O)(=O)Cc3ccccc3)ncc2Cl)cc1	1%	i	-23	3.5µM*
COC(=O)c1cc2sc(Cl)cc2n1CC(=O)Nc1cc(OC)cc(OC)c1	-5%	i	89*	7%
Nc1c(S(=O)(=O)O)cc(Nc2ccc(Nc3nc(Cl)nc(Nc4ccc(S(=O)(=O)O)cc4)n3)c(S(=O)(=O)O)c2)c2c1C(=O)c1ccccc1C2=O	5µM*	x	-55	x
N#Cc1c(-n2ncnc2-c2cccc(Br)c2)sc2c1CCCCC2	-10%	i	13	i
Fc1ccc2c(CCNCc3cccc(OCC(F)(F)C(F)F)c3)c[nH]c2c1	-1%	x	x	x
CCCCN1CC(c2nc3ccccc3n2CCCCOc2c(C)cccc2C)CC1=O (configuration not stated)	-35%	i	72*	i
CCOC(=O)CSc1nc2ccc(NC(=O)c3ccc(C)cc3)cc2s1	-10%	i	u	-6%
COc1ccc(C)c2sc(N3CCN(C(=O)c4ccco4)CC3)nc12	1%	i	86*	5%
Cc1ccccc1C(=O)OCc1cc(=O)n2c(C)csc2n1	3%	i	75*	0%
CCOc1ccc(-c2cc(CCCC(=O)NCCc3cc(OC)c(OC)c(OC)c3)no2)cc1	-1%	i	72*	-1%
CCOc1ccc(CCNC(=O)c2cc3cc4ccc(OC)cc4nc3s2)cc1OCC	-14%	i	65*	i
CCOC(=O)CSc1nc2ccc(NC(=O)c3cccc(F)c3)cc2s1	-18%	i	73*	-5%
Cc1ccc(NC(=O)Nc2cccc(C)n2)cc1	-1%	i	65*	u
CCSc1nn(CC(=O)Nc2ccc(C(=O)OC)cc2)c(N)c1S(=O)(=O)c1ccc(C)cc1	u	i	11	-2%
COc1cc(C(C)=O)ccc1OCCCN1CCC(c2noc3cc(F)ccc23)CC1	4%[53.3 µM]	i	71*	11%
CCCOc1ccc(/C=C/C(=O)Nc2sc3c(c2C(=O)OCC)CCC(C)C3)cc1OC (configuration not stated)	-3%	i	1	-3%
